High-throughput results deposited in PubChem BioAssay by National Center for Advancing Translational Sciences (NCATS).
12-LOX inh – ALOX12 (human) lipoxygenase inhibition | P18054 | purified 12hLO, xylenol orange hydroperoxide absorbance | Potency, µM (highest dose often 108 µM), for the others: at the highest dose activity change, negative = inhibition, hits mostly inhibitors | 580,000 tested, 1.1% active
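Purified human 12hLO (150 nM final) in 25 mM Hepes, 0.01% Triton X-100, pH 7.0 was preincubated 15 min at room temperature with compound. Then 40 uM arachidonic acid was added, 30 min. Hydroperoxide was read by Fe-XO absorbance ratio 573/405 nm.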
Gal4-VP16 FLuc – inhibits Gal4-VP16 luciferase reporter, ROR gamma counter-screen; Drosophila S2 Gal4-VP16 UAS-luciferase, luminescence, 20 h; Potency, µM (top dose mostly 53.6 µM), without a hit: at the highest dose activity, negative = inhibition, actives largely listed as inhibitors; 310,000 tested, 3.5% active; AID 2546;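 also: Gal4-VP16 expression switched on by copper sulfate through the metallothionein promoter; nearly all actives have a fitted effect of over 50% in size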
ELG1 DNA repair – blocks ELG1-dependent DNA repair in HEK293T cells; HEK293T ELG1-luciferase reporter, luminescence, 16 h; DNA damage induced by 5-fluorouridine; Potency, µM (doses to about 46.1 µM), for the others: at the highest dose activity change, negative = inhibition, most hits filed as inhibitors; 330,000 tested, 2.3% active; also: nearly all actives have a fitted effect of over 55% in size
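5-Fluorouridine DNA damage + compound/DMSO, 2,000 cells/well, 16 h, 37 °C/5% CO2. ONE-Glo, 30 min RT, luminescence. Readout = decrease in reporter signal.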
TDP1 cell noCPT – qHTS for Inhibitors of human tyrosyl-DNA phosphodiesterase 1 (TDP1): qHTS in cells in absence of CPT | Potency, µM (doses to about 46.2 µM), inactives show at the highest dose activity change, negative = growth inhibition, most hits filed as inhibitors | 420,000 tested, 15% active | DT40 Tdp1-/- hTDP1 cells, no CPT, ATP luminescence, 48 h; also: nearly all actives have a fitted effect of over 55% in size
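Chicken DT40 Tdp1-/- cells stably complemented with human TDP1 were seeded at 400 cells/well with DMSO in place of 20 nM camptothecin. After compound pinning, cells grew at least 48 hr at 37 °C; viability read by CellTiter-Glo luminescence.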
RORg inh – inhibitors of mouse ROR gamma transcriptional activity | Drosophila S2 Gal4-RORgamma UAS-luciferase reporter, 20 h | Potency, µM (series often up to 53.6 µM), for the others: at the top dose activity change, negative = inhibition, most hits filed as inhibitors | 310,000 tested, 5.4% active | AID 2551; also: nearly all actives have a fitted effect of over 60% in size
Target sequence (P51450 whole entry, looked up, the tested form may be a part): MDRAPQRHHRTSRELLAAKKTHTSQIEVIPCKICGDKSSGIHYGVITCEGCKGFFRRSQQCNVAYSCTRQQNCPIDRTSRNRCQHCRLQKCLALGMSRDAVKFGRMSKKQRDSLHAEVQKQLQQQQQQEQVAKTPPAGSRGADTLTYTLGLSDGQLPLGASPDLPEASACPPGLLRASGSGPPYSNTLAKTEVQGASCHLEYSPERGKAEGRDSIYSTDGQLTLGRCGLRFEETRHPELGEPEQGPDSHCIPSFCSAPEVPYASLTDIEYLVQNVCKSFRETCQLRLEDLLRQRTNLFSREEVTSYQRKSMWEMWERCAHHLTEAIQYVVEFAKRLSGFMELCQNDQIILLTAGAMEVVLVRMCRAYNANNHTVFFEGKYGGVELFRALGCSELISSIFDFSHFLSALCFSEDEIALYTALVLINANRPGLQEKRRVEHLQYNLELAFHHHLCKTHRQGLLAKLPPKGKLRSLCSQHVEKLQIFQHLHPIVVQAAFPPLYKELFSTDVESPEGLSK
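A Gal4/UAS one-hybrid system in insect cells: metallothionein-promoter Gal4–ROR gamma fusion plus Photinus luciferase reporter. Copper sulfate 700 uM final, 20 hr ambient incubation, luminescent detection after 10 min with reagent.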
DT40 TDP1 CPT – growth inhibition of DT40 Tdp1-/-;hTDP1 cells with camptothecin (screen for TDP1 inhibitors); chicken DT40 Tdp1-/-;hTDP1 cells + 20 nM CPT, ATP luminescence, 48 h; 420,000 tested, 12% active; Potency, µM (highest dose often 46.2 µM), without a hit: at the top dose activity change, negative = growth inhibition, usual class: inhibitors; AID 686979; also: nearly all actives have a fitted effect of over 55% in size
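Chicken DT40 Tdp1-/- cells stably complemented with human TDP1 were seeded at 400 cells/well in medium containing 20 nM camptothecin, exposed to pin-transferred compounds, and grown at 37 °C for at least 48 hr. Viability was read as ATP luminescence.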
Numbers without * were called inactive; i = inactive; ? = inconclusive; nt = no result given; [ ] = remark or other dose. Sampled rows, rich in hits. Any-hit rate of the full collection: about 15%. Calls follow the shape of the dose curve; as a rule, active = well fitted curve in the direction sought with a large enough effect; inconclusive = small, poorly fitted or top-dose-only effect, or another doubt; inactive = no such curve, though single readings can be large; an effect the other way counts as inactive or inconclusive. % is scaled to controls: 0 for no effect and ±100 for the full control effect; potency is read from the fitted curve at half-maximal effect.

SMILES | 12-LOX inh | Gal4-VP16 FLuc | ELG1 DNA repair | TDP1 cell noCPT | RORg inh | DT40 TDP1 CPT
CC(C)C1Cc2c(sc(NC(=S)NC(=O)c3ccccc3)c2C#N)CO1 (stereo not drawn) | -6.7% | ? | 15.8% | -21.7% | 5.62µM* | -27.1%
CC(C)Cc1cc(CN2CCC(CO)(CN3CCCC3)CC2)[nH]n1 | 44.0% | nt | nt | nt | nt | nt
O=C(Nc1nnc(-c2ccco2)o1)c1ccc(Cl)s1 | i | 0.631µM* | 13.7% | 16.4µM* | 2µM* | 20.6µM*
CC(Oc1ccccc1)C(=O)N1CCN(C(=O)c2nnn3c2COC(c2ccc(Cl)cc2)C3)CC1 (stereo not drawn) | -0.4% | nt | nt | nt | nt | nt
COC(=O)c1c(C(=O)OC)n(CCCN)c2ccc(C)cc12 | 8.6% | 4.4% | 14.9% | 13µM* | -14.8% | 23.1µM*
COC(=O)C1=C(C(=O)OC)[C@@H]2N(Cc3ccccc3)c3ccccc3[C@@]23C[C@@H](C(=O)OC)N(C(=O)CC(C)C)C3=N1 | 0.0% | 7.2% | ? | -57.3% | -0.9% | -56.7%
Cc1cccc(NC(=O)CN2CCN(C(=O)CNC(=O)c3ccc(-c4ccccc4)cc3)CC2)c1C | -25.1% | nt | nt | 2.31µM* | nt | 4.61µM*
COc1ccccc1CNc1nc(NCc2ccccc2)nc2ccsc12 | ? | nt | nt | 14.6µM* | nt | 23.1µM*
COc1ccc(-c2cc(C(=O)NC3CCCC3)c3ccccc3n2)cc1OC | -16.3% | nt | nt | 14.6µM* | nt | ?
COc1ccccc1N1CCN(CCCCCCOc2ccc(F)cc2)CC1 | -30.0% | 2.0% | -23.4% | 20.6µM* | -7.7% | 23.1µM*
N/C(=N\OC(=O)c1ccc([N+](=O)[O-])cc1Cl)c1ccccn1 | 7.5% | 11.2µM* | ? | ? | 10µM* | -29.7%
CCn1c2ccccc2c2cc(NC(=O)c3cc(C)on3)ccc21 | -1.7% | 14.5% | ? | 18.4µM* | -2.3% | ?
CC(C)NC(=O)NC1CC2(CCN(Cc3ccc(O)cc3)CC2)c2ccccc21 (stereo not drawn) | 5.0%[6.33 µM] | nt | nt | nt | nt | nt
CCn1nnnc1SCC(=O)Nc1ccc2c(c1)OCCO2 | 1.2% | -9.5% | ? | -10.9% | ? | 5.5%
Cc1ccc(S(=O)(=O)N2CCC(=O)N(CCOCc3cccc(C(F)(F)F)c3)CC2)cc1 | ? | -4.2% | -1.8% | ? | ? | 14.6µM*
CCN1C(=NCC2CC2)N[C@@H](c2cccc(C(F)(F)F)c2)C(C(=O)OC)=C1C | nt | -7.5% | -19.9% | 10.3µM* | 6.4% | ?
OCC1OC(n2cnc3c(Cl)nc(Cl)nc32)C(O)C1O (stereo not drawn) | nt | -4.4% | nt | ? | 12.6µM* | ?
O=C1CCN(S(=O)(=O)c2ccccc2)CCCC(C(=O)NCCN2CCOCC2)CCN1 (stereo not drawn) | 25.2% | nt | nt | nt | nt | nt
COC(=O)C1=C(C(=O)OC)[C@@H]2N(Cc3ccccc3)c3ccccc3[C@@]23C[C@@H](C(=O)OC)N(C(=O)c2cccs2)C3=N1 | 3.8% | 17.8µM* | 0.5% | ? | ? | 20.6µM*
CCN1CCN(c2ccc(NC(=O)COc3ccc([N+](=O)[O-])cc3)cc2)CC1 | -15.9% | 6.6% | 13.3% | ? | ? | ?
CCOC(=O)c1nc(NCc2ccc(F)cc2)c2ccccc2n1 | 10.1% | nt | nt | nt | nt | nt
CCOc1ccc2c(n1)CCN(C(=O)Cc1cccc(OC)c1)C2 | 19.8% | nt | nt | nt | nt | nt
O=Cc1cccc(OCc2cn(CC(=O)c3ccc(O)cc3)nn2)c1 | ? | nt | nt | -25.7% | nt | 6.9%
CCNC(=O)C1(C)CCCN(C(=O)c2cc(C)n(C(C)(C)C)n2)C1 (stereo not drawn) | -11.2% | nt | nt | -25.0% | nt | 7.31µM*
O=C(NCCC1=CCCCC1)c1ccc(Cn2ccn3nc4c(c3c2=O)CCCC4)cc1 | 17.7% | nt | nt | nt | nt | nt
SMILES | 12-LOX inh | Gal4-VP16 FLuc | ELG1 DNA repair | TDP1 cell noCPT | RORg inh | DT40 TDP1 CPT
NC(=S)N/N=C/c1ccccc1 | ? | 20µM* | 17.4% | -22.8% | 15.8µM* | -2.3%
COc1cccc(OCC(=O)N2CCC3(CC2)CC(=O)c2ccccc2O3)c1 | 17.7% | nt | -5.5% | ? | nt | ?
O=C1Nc2c(Cl)cc(Cl)cc2C12Nc1ccccc1S2 (stereo not drawn) | 35.5µM* | nt | nt | nt | nt | nt
CCCC(=O)N1c2ccccc2C(=C2SC(C(=O)OC)=C(C(=O)OC)S2)C(=S)C1(C)C | 22.4µM* | -8.7% | ? | 25.9µM* | -18.8% | 14.6µM*
O=C(NC1CCCC1)C(c1ccccc1)N(Cc1ccco1)C(=O)Cc1cccs1 (stereo not drawn) | 48.9% | -7.7% | ? | ? | 2.2% | ?
Cc1nn2c(c1-c1ccccc1N1CCCC1)N(C(=O)COc1ccccc1)CCC2 | 130.6%[176 µM] | nt | nt | nt | nt | nt
C=CCNc1nc(Nc2ccc(OC)cc2OC)nc(OCC)n1 | 0.0%[57.4 µM] | -7.8% | ? | ? | -15.2% | 16.4µM*
CC(C)CCSc1nc(N)c(C#N)cc1C#N | -27.3% | ? | ? | 18.4µM* | ? | ?
CC(C)(C)C(=O)N1CCC2(CC1)OCC(C(=O)NCC1CCCO1)N2C(=O)c1ccc(F)cc1 (stereo not drawn) | 39.5% | nt | nt | nt | nt | nt
O=C(Cc1ccc(Cl)cc1)NCCS(=O)(=O)N1CCN(c2ccccc2F)CC1 | ? | nt | -11.0% | 5.8µM* | nt | 5.17µM*
Fc1cc(Cl)ccc1Nc1nc(NCc2ccccc2)nc2ccsc12 | ? | nt | nt | 9.2µM* | nt | 11.6µM*
O=C(/C=C/c1ccco1)NC1=NCCS1 | -4.5% | -21.1% | ? | -13.1% | -40.5% | -4.8%
CCOC(=O)C1=CCN(S(=O)(=O)c2ccccc2C)C1c1cccc(Br)c1 (stereo not drawn) | -4.6% | nt | nt | 20.6µM* | nt | ?
COc1c(C)cccc1C(=O)NC(=S)Nc1cccc2nsnc12 | -0.2% | -14.6% | ? | -28.2% | 6.0% | -10.0%
CCCCCN(C(=O)CCC(=O)OCCOc1cccc(Cl)c1)c1c(N)n(CCCC)c(=O)[nH]c1=O | ? | nt | -19.2% | 13µM* | nt | ?
Cc1ccc(C(=O)Nc2cccc(S(=O)(=O)N3CCOCC3)c2)cc1[N+](=O)[O-] | -8.8% | -0.1% | ? | ? | 42.6% | 11.6µM*
CC(C)(C)c1cc(CN2CCN(CCO)CC2)cc(C(C)(C)C)c1O | ? | -10.2% | 0.0% | 20.6µM* | 2.2% | 13µM*
CCc1ccccc1NC(=O)NCc1ccc2c(c1)CCN2C(=O)c1ccccc1 | 0.0% | nt | nt | 23.1µM* | nt | ?
